# Bioassay records deposited in PubChem BioAssay by Fisher Drug Discovery Resource Center.
# Compounds with a hit are over-represented: about 0.3% of the library has one in this group of screens.
# mcGAS lum: blocks mouse cGAS activity; inhibition, % at 12.5 µM; recombinant cGAS, Kinase-Glo ATP depletion luminescence; actives 0.15% (n = 160,000)
# hcGAS lum: inhibitors of human cGAS. Q8N884. recombinant h-cGAS, ATP depletion, Kinase-Glo luminescence. inhibition, % at 12.5 µM. actives 0.081% (n = 290,000)
# Target sequence (Q8N884 whole entry, looked up): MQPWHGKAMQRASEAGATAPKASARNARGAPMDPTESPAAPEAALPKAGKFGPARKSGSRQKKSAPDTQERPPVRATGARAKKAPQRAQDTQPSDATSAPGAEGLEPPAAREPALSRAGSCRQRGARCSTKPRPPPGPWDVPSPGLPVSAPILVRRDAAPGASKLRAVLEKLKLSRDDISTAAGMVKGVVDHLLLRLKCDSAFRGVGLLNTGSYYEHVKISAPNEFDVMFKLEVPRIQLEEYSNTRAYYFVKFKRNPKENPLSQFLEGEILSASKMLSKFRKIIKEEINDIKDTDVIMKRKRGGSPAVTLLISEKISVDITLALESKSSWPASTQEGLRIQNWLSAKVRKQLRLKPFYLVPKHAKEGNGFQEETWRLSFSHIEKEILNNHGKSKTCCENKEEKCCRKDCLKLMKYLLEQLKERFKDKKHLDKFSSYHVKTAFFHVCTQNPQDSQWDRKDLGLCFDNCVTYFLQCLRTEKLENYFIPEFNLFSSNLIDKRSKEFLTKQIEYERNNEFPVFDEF
# NPYLR7 ag: activates Aedes aegypti NPYLR7 receptor. HEK293T NPYLR7/Galpha15, GCaMP6s calcium fluorescence. activation, % at 10 µM. actives 0.15% (n = 270,000). AID 1259423; in the data active = activation above about 40%
# Numbers stand for hits; i = inactive; nt = not tested or not shown; + = active, no number; ! = not active in a repeat. Cut-off read from the data, not from the text of the source, unless noted: active = inhibition above about 40%; inactive = the rest.
SMILES,mcGAS lum,hcGAS lum,NPYLR7 ag
Cn1c(C(C#N)=Cc2c(F)c(F)c(F)c(F)c2F)nc2ccccc21,nt,i,142
O=C1/C(=C/c2csnn2)COc2c1ccc(Cl)c2Cl,nt,i,i
O=C1c2ccccc2C(=O)C1c1nccc2ccccc12,nt,i,i
CCC(C)N(Cc1ccncc1)C(=O)CCc1ccc(F)c(F)c1 (stereo unspecified),i,i,i
NC(=O)n1c(O)c(C(=O)c2cccs2)c2cc(Cl)ccc21,nt,67.4,i
CCOc1cc(C=O)c(O)c(C=O)c1,nt,i,826.7
O=C(CCc1nnc(CCc2ccccc2)o1)NCCCC1CCCC1,i,i,i
NC(=O)c1cc(-c2ccccc2)sc1NC(=O)CCl,81.5,i,i
Cc1cccc(CC(=O)Oc2coc(CSc3nc(C)cc(C)n3)cc2=O)c1,i,i,i
N#Cc1c(N)oc(-c2cccs2)c1-c1cccs1,nt,54.6,i
O=C(c1ccc2c(c1)CCO2)N1CCOC(COc2ccc(F)cc2)C1 (stereo unspecified),i,i,i
CCN(CC)CCNc1nc2c(F)cccc2s1,nt,i,i
CCOC(=O)[C@H]1C[C@@H]2O[C@H]1[C@H]1CN(C(=O)c3ccccc3F)C[C@H]1[C@@H]2O,i,i,i
Cc1ccc(COC2CCCN(C(=O)c3ccco3)C2)cc1 (stereo unspecified),i,i,i
C=CCNC(=O)NC1CCN(c2ccccc2C(=O)NCCOC)CC1,i,i,i
CCOC(=O)C(Oc1ccc2c(c1)O/C(=C\c1ccc(OC)c(OC)c1OC)C2=O)c1ccccc1 (stereo unspecified),i,i,i
COc1cc(Br)c(O)c(/C=N\n2c(C)n[nH]c2=S)c1,nt,i,134.2
O=C1/C(=C/c2cccc(F)c2)Oc2c1ccc(O)c2CN1CCN(CCO)CC1,i,i,57.5
CCN(CC)CCNc1ccc(CO)c2sc3ccccc3c(=O)c12,nt,54.4!,i
FC(F)Sc1ccc(NC(=S)NN=CC2CC=CCC2)cc1 (stereo unspecified),nt,i,i
CN(C)c1ccc(/C=C2/SC(=S)N(CC(=O)O)C2=O)cc1,i,i,70.8
COCc1[nH]n2c(=O)cc(Cc3ccccc3)nc2c1-c1ccccc1,nt,56.5,i
CCCCN(Cc1cccn1Cc1ccc(Br)cc1)C(=O)CN(CCC)C(=O)C12CC3CC(CC(C3)C1)C2,i,i,nt
N#Cc1cc(C(=O)c2cc(Br)ccc2O)cn(-c2ccccc2Cl)c1=O,nt,i,i
Cc1cc(C)c2c(c1)OC/C(=C\c1csnn1)C2=O,45,i,i
SMILES,mcGAS lum,hcGAS lum,NPYLR7 ag
CCOC(=O)CSc1nc(C2CC2)cc(-c2ccc(OC)cc2)c1C#N,i,i,i
CC(=O)N1CCN(c2cc(Oc3ccc(Cl)c(C)c3)ncn2)CC1,i,i,i
C/C(N)=C(/C#N)C(=O)COC(=O)c1ccc([N+](=O)[O-])c(C)c1,nt,i,i
COC(=O)Cn1c(Sc2cccc(Cl)c2)nc2c(=O)n(C)c(=O)n(C)c21,nt,i,i
Cc1cccc(NS(=O)(=O)c2c(C)nn(C)c2Cl)c1C(=O)O,nt,i,i
COCCN(CC(=O)Nc1nc(CC(=O)NCc2ccc(F)cc2)cs1)C(=O)c1ccc(Cl)c(Cl)c1,i,i,i
CCC(=O)Oc1ccc2c(c1)O/C(=C\c1ccco1)C2=O,79.6,i,i
CC(C(=O)Nc1ccccc1Cc1ccccc1)N1CCCC1 (stereo unspecified),i,i,i
O=C(c1cccs1)N1CCN(c2cc(-n3ccnc3)ncn2)CC1,i,i,i
COc1ccc(C(=O)COc2ccc(-c3noc(C(C)C)n3)cc2)cc1,nt,+,i
CC1C(=O)N(c2cccc(F)c2)CCN1C(=O)C1CC1 (stereo unspecified),i,i,43.9
CCCCn1c(C)cn2c3c(=O)n(Cc4ccc(F)cc4)c(=O)n(C)c3nc12,i,i,i
O=[N+]([O-])c1cc([N+](=O)[O-])c2oc(-c3ccccc3)c(Br)c2c1O,91,82,i
CCOC(=O)c1sc(NC(=O)c2cc(C)no2)nc1C,i,i,i
CCN1C(=Cc2cc(C)[n+](C3CCCCC3)c(C)c2)Sc2ccccc21,nt,i,265.9
COC(=O)C1CCN(CC(O)COc2ccc(CN(C)Cc3nonc3C)cc2)CC1 (stereo unspecified),nt,i,i
CCN(CC)C(=O)Oc1ccc2c(ccn2Cc2ccccc2F)c1NC(=O)c1c(F)cccc1C(F)(F)F,i,i,i
O[C@@H]1CN(Cc2ccc3c(c2)OCO3)CC[C@H]1c1ccc2c(c1)OCO2,nt,i,i
COc1cc(-c2ccccc2)sc1C(=O)NC1CC1,nt,i,i
Nc1ncnc2c1ncn2[C@@H]1O[C@H](CO)[C@@H](O)[C@H]1O,nt,i,52
O=c1cc(-c2cc(O)c(O)c(O)c2)oc2cc(O)cc(O)c12,nt,i,i
CCC(C)c1csc(N(C)C(=O)C(C)NC(N)=O)n1 (stereo unspecified),i,i,i
Cc1c(Cl)cccc1NC(=O)C(C#N)C(=O)COc1ccc(F)cc1 (stereo unspecified),i,i,i
N#CC(C(=O)/C=C/c1nccs1)C(=O)Nc1cccc(Cl)c1Cl (stereo unspecified),nt,45.8,i
Cc1ccc(/C=C2/NC(=S)NC2=O)c(C)c1,i,i,i
SMILES,mcGAS lum,hcGAS lum,NPYLR7 ag
COc1ccc2c(c1OC)C(=O)N(c1cccc(Cl)c1)C2=O,nt,i,i
N#CC1C(=N)SC(=N)C(C#N)C1c1ccccc1I (stereo unspecified),nt,i,i
CC(Cn1ccnc1)NC(=O)NCC(C)(C)c1ccccc1F (stereo unspecified),nt,43.4,i
Cc1cc(CC(C)NS(=O)(=O)NCc2ccccc2)n[nH]1 (stereo unspecified),nt,i,i
COc1ccc(/C=C\C(=O)Nc2cc(=O)n(C)c(=O)n2C)cc1OC,i,i,i
CC1(C)OC2c3ccccc3OC3(C)CCC1CC23 (stereo unspecified),nt,i,i
CSc1ncc(CN2CCC(CO)(Cc3ccccc3Cl)CC2)cn1,nt,i,i
O=C1/C(=C/c2ccc(-c3cccc(Cl)c3)o2)NC(=S)N1c1ccccc1,i,i,i
CCC1CN(C(=O)c2cc(C(C)C)no2)CCC(=O)N1Cc1ccccc1 (stereo unspecified),i,i,i
C#CCOCC(O)CN(Cc1cccn1Cc1ccccc1C)C1CC1 (stereo unspecified),41.1,i,i
O=C(O)CN1C(=O)/C(=C\c2ccc(O)c(O)c2)SC1=S,i,i,i
CCCCN1C(=O)C(=Cc2cccnc2)NC1=S,nt,i,i
CCNC(=O)Cc1cccc(N(Cc2ccc(C)cc2)C(=O)c2ccccc2C)c1,i,i,nt
O=c1oc2cc(O)ccc2cc1-c1nc2ccccc2s1,i,i,140.5
CCc1cc(N2CCN(C(=O)c3ccccc3C(F)(F)F)CC2)n2ncnc2n1,i,i,i
CCOc1ccc(-c2cc(-c3nc(-c4ccc(OC)cc4)no3)[nH]n2)cc1,i,i,i
O=[N+]([O-])c1ccc(Sc2nnnn2-c2ccccc2)c([N+](=O)[O-])c1,71.8,i,i
